The results in this text go back to PubChem BioAssay.

Experiment [1] in a line: antimalarial activity against Dd2 strain (AID 2302;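 active means growth inhibition above 50% at the single 2 µM test dose, taken to imply half-maximal potency below 2 µM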;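 further: 0% = DMSO untreated growth and 100% = chloroquine plus artemisinin killed control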). As to conditions: P. falciparum Dd2 in RBCs, LDH growth readout, 72 h; at 2 µM; stronger effect = higher value.
Experiment [2] in a line: HepG2 cytotoxicity, primary screen, cytotoxicity control for P. falciparum antimalarial project, cell-based, ATP luminescence (AID 2303;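 active means inhibition above 50%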;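 further: 0% = DMSO wells and 100% = digitonin-killed cells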). As to conditions: HepG2 viability, 24-48 h, at 10 µM, stronger effect = higher value.
Experiment [3] deals with L-lactate dehydrogenase (Plasmodium falciparum (isolate CDC / Honduras)) (UniProt Q27743). As to the kind of experiment: PfLDH activity inhibition – cell lysate, 3D7 strain, counter-screen for P. falciparum growth inhibition project (AID 2304).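 Further: 0% = vehicle and 100% = reference inhibitor.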 As to conditions: P. falciparum 3D7 crude extract, LDH APAD/NBT absorbance; at 2 µM; stronger effect = higher value. Background: Counterscreens check selectivity or assay interference.
L-lactate dehydrogenase (Plasmodium falciparum (isolate CDC / Honduras)), sequence (Q27743 whole entry, looked up): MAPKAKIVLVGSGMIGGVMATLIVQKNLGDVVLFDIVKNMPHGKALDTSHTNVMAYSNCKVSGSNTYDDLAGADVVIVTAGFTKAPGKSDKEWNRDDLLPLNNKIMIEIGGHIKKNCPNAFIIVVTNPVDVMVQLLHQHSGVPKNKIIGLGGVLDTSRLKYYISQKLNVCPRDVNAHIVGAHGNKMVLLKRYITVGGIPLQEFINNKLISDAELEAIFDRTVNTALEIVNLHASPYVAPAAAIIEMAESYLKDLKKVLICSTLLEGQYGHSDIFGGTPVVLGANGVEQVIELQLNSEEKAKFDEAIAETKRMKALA

Experiment [4] is described as follows: inhibition of 3D7 malaria parasite growth – strain 3D7 (AID 2306).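 Further: 0% = DMSO wells and 100% = chloroquine plus artemisinin control wells.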 The settings on record: P. falciparum 3D7 erythrocytic growth, LDH absorbance, 72 h; at 2 µM; stronger effect = higher value.
The target of experiment [5] is Calcium-dependent protein kinase 1 (Plasmodium falciparum (isolate 3D7)) (UniProt P62344). As to the kind of experiment: PfCDPK1 kinase inhibitors, biochemical, TCAMS library (AID 1159585; cut-off not given, nearly all actives have IC50 up to about 0.98 µM;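 further: inhibitors leave more ATP so luminescence rises with inhibition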). The settings on record: recombinant PfCDPK1, Kinase-Glo ATP depletion luminescence. On the technique in general: In Kinase-Glo more light means more ATP remaining.
Calcium-dependent protein kinase 1 (Plasmodium falciparum (isolate 3D7)), sequence (P62344 whole entry, looked up): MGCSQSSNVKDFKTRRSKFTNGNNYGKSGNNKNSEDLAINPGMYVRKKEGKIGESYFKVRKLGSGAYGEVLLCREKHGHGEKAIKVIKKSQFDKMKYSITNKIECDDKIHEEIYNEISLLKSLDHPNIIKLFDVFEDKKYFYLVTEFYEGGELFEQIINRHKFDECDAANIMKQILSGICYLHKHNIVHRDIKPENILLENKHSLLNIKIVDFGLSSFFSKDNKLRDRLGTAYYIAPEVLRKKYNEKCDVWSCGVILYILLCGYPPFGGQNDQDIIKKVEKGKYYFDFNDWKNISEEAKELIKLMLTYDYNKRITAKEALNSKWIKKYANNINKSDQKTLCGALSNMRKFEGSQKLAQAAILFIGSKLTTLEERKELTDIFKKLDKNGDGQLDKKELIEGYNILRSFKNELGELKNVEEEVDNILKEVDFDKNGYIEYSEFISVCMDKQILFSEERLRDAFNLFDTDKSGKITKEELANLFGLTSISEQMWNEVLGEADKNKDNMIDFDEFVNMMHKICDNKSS
The target of experiment [6] is Plasmodium falciparum protein kinase 6 (PK6, PF3D7_1337100) (UniProt Q8IDW1). As to the kind of experiment: PfPK6 kinase inhibitors, biochemical, TCAMS library (AID 1159586). As to conditions: recombinant PfPK6, Kinase-Glo ATP depletion luminescence.
Plasmodium falciparum protein kinase 6 (PK6, PF3D7_1337100), sequence (Q8IDW1 1-305): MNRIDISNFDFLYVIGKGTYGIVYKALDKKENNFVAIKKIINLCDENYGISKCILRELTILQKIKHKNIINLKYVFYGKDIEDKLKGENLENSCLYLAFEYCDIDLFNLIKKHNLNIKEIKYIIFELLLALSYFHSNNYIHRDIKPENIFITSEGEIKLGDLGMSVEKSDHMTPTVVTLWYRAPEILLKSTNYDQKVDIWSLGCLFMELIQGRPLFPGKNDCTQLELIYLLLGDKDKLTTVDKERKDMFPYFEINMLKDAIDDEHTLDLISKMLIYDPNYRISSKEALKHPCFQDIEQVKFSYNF
Experiment [7] deals with Protein kinase 7 (PK7), Plasmodium falciparum 3D7 (PF3D7_0213400) (UniProt Q7YTF7). As to the kind of experiment: inhibition of Plasmodium PK7 catalytic activity – biochemical, TCAMS antimalarial set, Kinase-Glo luminescence (AID 1159587). The settings on record: recombinant PfPK7, Kinase-Glo ATP depletion luminescence.
Protein kinase 7 (PK7), Plasmodium falciparum 3D7 (PF3D7_0213400), sequence (Q7YTF7 1-343): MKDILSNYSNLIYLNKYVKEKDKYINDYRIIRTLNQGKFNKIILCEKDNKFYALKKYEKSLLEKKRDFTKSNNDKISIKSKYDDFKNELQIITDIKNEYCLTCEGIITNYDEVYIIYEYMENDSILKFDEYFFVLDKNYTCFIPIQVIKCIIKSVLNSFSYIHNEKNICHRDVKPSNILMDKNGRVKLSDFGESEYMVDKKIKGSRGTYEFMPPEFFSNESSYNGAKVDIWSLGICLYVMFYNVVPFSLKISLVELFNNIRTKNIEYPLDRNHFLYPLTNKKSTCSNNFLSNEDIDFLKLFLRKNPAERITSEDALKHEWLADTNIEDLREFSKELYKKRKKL
Experiment [8] addresses Calcium-dependent protein kinase 4 (Plasmodium falciparum (isolate 3D7)) (UniProt Q8IBS5). Nature of the experiment: PfCDPK4 kinase inhibitors, biochemical, TCAMS library (AID 1159588; cut-off not given, nearly all actives have IC50 up to about 0.91 µM). The settings on record: recombinant PfCDPK4, Kinase-Glo ATP depletion luminescence.

In general, inhibition refers to the relative decrease from the control value, in per cent.

Unmarked numbers belong to inactive results. For some of these results: Potency and affinity values are given separately. Calls of active or inactive are those of the source. Unless noted, how the calls were made is not given here.

Calcium-dependent protein kinase 4 (Plasmodium falciparum (isolate 3D7)), sequence (Q8IBS5 whole entry, looked up): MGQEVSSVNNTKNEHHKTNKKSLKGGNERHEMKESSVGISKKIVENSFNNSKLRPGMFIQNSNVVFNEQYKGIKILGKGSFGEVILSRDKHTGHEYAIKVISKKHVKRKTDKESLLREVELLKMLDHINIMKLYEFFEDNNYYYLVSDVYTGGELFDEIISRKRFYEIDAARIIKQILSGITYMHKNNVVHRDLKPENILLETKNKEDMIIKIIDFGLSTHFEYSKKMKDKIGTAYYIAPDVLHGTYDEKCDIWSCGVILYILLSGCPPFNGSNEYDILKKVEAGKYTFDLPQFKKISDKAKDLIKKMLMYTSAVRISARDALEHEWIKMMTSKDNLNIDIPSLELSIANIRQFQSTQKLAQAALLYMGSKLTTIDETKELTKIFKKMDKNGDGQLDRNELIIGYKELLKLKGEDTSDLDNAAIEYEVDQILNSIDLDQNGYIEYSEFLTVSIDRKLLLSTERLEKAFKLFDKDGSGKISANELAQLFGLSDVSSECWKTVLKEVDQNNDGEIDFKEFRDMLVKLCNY

As for `O=C(Nc1ccc(OC2CCN(Cc3ccc(F)cc3)CC2)c(Cl)c1)c1ccoc1`, the growth inhibition in experiment [1] is 90% (active); in experiment [4], 89% (active). Further, the figures for the inhibition in experiment [2] and in experiment [3] were -2% and 2%, respectively. In addition, the outcome in experiment [5], in experiment [6], in experiment [7] and in experiment [8] was inactive.

As to `COc1cc(C=NNc2cc(C)nc3ccccc23)cc(OC)c1OC`, the growth inhibition is 95% (active) in experiment [1] and 102% (active) in experiment [4]. The inhibition in experiment [2] is 5%; in experiment [3], -1%. In addition, the result in experiment [5], in experiment [6], in experiment [7] and in experiment [8] was inactive.

As for `CC(C)CCn1c(Sc2ccc(C#N)c([N+](=O)[O-])c2)nnc1-c1ccccc1Cl`, the growth inhibition is 38% in experiment [1] and 93% (active) in experiment [4]. Besides, the inhibition is 20% in experiment [2] and 3% in experiment [3]. The result in experiment [5], in experiment [6], in experiment [7] and in experiment [8] was inactive.

With `COc1cc2c(cc1N1C[C@@H](C)N[C@@H](C)C1)N(C(=O)c1ccc(-c3ccc(-c4ncc[nH]4)cc3C)cc1)CC2`, the growth inhibition in experiment [1] was 58% (active); in experiment [4], 98% (active). The results for the inhibition in experiment [2] and in experiment [3] were 7% and -2%, respectively. Further, the outcome in experiment [5], in experiment [6], in experiment [7] and in experiment [8] was inactive.

Consider `O=c1nc(C=Cc2ccc(Br)cc2)oc2ccccc12`, for which the growth inhibition in experiment [1] was 66% (active); in experiment [4], 97% (active). Besides, the inhibition was -8% in experiment [2] and -1% in experiment [3]. The result in experiment [5], in experiment [6], in experiment [7] and in experiment [8] was inactive.

`O=C1SC(=Cc2ccc(O)c(O)c2)C(=O)N1c1ccccc1`: the growth inhibition was 17% in experiment [1] and 91% (active) in experiment [4]. Further, the inhibition in experiment [2] was 12%; in experiment [3] it was -5%. Besides, the outcome in experiment [5], in experiment [6], in experiment [7] and in experiment [8] was inactive.

In the case of `COc1ccc2nccc(N3CCCN(CCNS(=O)(=O)c4ccc5c(c4)NC(=O)CS5)CC3)c2n1`, the growth inhibition in experiment [1] is 15%; in experiment [4], 97% (active). The inhibition in experiment [2] was -2%; in experiment [3] it was -9%. Further, the outcome in experiment [5], in experiment [6], in experiment [7] and in experiment [8] was inactive.

With `Cc1cc2ccc(/C=C/C(=O)NC3CCC(CCN4CCc5ccc(C#N)cc5CC4)CC3)cc2[nH]1` (stereo not given), the growth inhibition was 56% (active) in experiment [1] and 84% (active) in experiment [4]. The inhibition in experiment [2] is 19%; in experiment [3], -1%. In addition, the outcome in experiment [5], in experiment [6], in experiment [7] and in experiment [8] was inactive.

Turning to `CCCCOc1ccc(-c2nc3ccccc3[nH]2)cc1`, the growth inhibition was 82% (active) in experiment [1] and 86% (active) in experiment [4]. Besides, the inhibition in experiment [2] was 21%; in experiment [3], -1%. For the same compound, the result in experiment [5], in experiment [6], in experiment [7] and in experiment [8] was inactive.

In the case of `CC(C)(CC1CCCCC1)NC(=O)[C@H](CC1CCCCC1)Nc1ccc(C#N)c2ccccc12`, the growth inhibition in experiment [1] was 52% (active); in experiment [4] it was 98% (active). Moreover, the inhibition in experiment [2] is 14%; in experiment [3], -2%. For the same compound, the outcome in experiment [5], in experiment [6], in experiment [7] and in experiment [8] was inactive.

For `N#Cc1ccc2c(c1)CCN(CCC1CCC(NC(=O)/C=C/c3c[nH]c4ccc(F)cc34)CC1)CC2` (stereo not given), the growth inhibition in experiment [1] is 83% (active); in experiment [4] it was 101% (active). Moreover, the inhibition in experiment [2] was 18%; in experiment [3], 4%. Moreover, the result in experiment [5], in experiment [6], in experiment [7] and in experiment [8] was inactive.

With `O=C1CCCN1CCCNCc1ccc(-c2ccc(-c3nc4ccc(C(F)(F)F)cc4[nH]3)cc2)cc1`, the figures for the growth inhibition in experiment [1] and in experiment [4] were 98% (active) and 101% (active), respectively. The inhibition in experiment [2] was 10%; in experiment [3], -5%. Besides, the result in experiment [5], in experiment [6], in experiment [7] and in experiment [8] was inactive.

Regarding `CCCC(C)Nc1nc(C)cc(N[C@@H](Cc2ccccc2)C(=O)NCc2cccc(F)c2)n1` (stereo not given in full), the figures for the growth inhibition in experiment [1] and in experiment [4] were 75% (active) and 100% (active), respectively. Further, the figures for the inhibition in experiment [2] and in experiment [3] were 9% and -2%, respectively. Besides, the result in experiment [5], in experiment [6], in experiment [7] and in experiment [8] was inactive.

In the case of `O=C(Nc1ccc(-c2cccc(-c3nc4ccc(F)cc4[nH]3)c2)cc1)Nc1ccc(F)c(F)c1F`, the growth inhibition in experiment [1] is 98% (active); in experiment [4], 100% (active). In addition, the inhibition is 70% (active) in experiment [2] and 3% in experiment [3]. The outcome in experiment [5], in experiment [6], in experiment [7] and in experiment [8] was inactive.

Regarding `COc1c(C2CCN(CCCCNC(=O)c3oc(-c4ccc(Cl)cc4)cc3CO)CC2)ccc2c1CCCC2`, the results for the growth inhibition in experiment [1] and in experiment [4] were 95% (active) and 102% (active), respectively. In addition, the values for the inhibition in experiment [2] and in experiment [3] were 80% (active) and 4%, respectively. The result in experiment [5], in experiment [6], in experiment [7] and in experiment [8] was inactive.

For the compound `FC(F)(F)c1ccc2nc(-c3cccc(-c4cccc(CNCCN5CCNCC5)c4)c3)[nH]c2c1`, the growth inhibition in experiment [1] is 18%; in experiment [4], 92% (active). The inhibition in experiment [2] is 29%; in experiment [3], 4%. The result in experiment [5], in experiment [6], in experiment [7] and in experiment [8] was inactive.

For `COc1ccc(CCNCC(O)c2cccc(Br)c2)c(Cl)c1OC` (stereo not given), the results for the growth inhibition in experiment [1] and in experiment [4] were 70% (active) and 87% (active), respectively. The results for the inhibition in experiment [2] and in experiment [3] were 18% and 0%, respectively. Besides, the outcome in experiment [5], in experiment [6], in experiment [7] and in experiment [8] was inactive.

Take `CCC[C@@H]([C@@H](CC1CCCCC1)C(=O)N[C@H](C(=O)Nc1nccs1)C(C)(C)SC)N(O)C=O`: the growth inhibition in experiment [1] is 98% (active); in experiment [4], 97% (active). Moreover, the inhibition in experiment [2] was 51% (active); in experiment [3], 7%. In addition, the outcome in experiment [5], in experiment [6], in experiment [7] and in experiment [8] was inactive.

Take `O=C1CCCN1CCCNCc1ccc(-c2cccc(-c3nc4ccc(F)cc4[nH]3)c2)cc1`: the results for the growth inhibition in experiment [1] and in experiment [4] were 8% and 101% (active), respectively. Further, the inhibition in experiment [2] is 12%; in experiment [3] it was -1%. Besides, the result in experiment [5], in experiment [6], in experiment [7] and in experiment [8] was inactive.

`CN1CCN(CCCN(Cc2csc(-c3ccc(CNCc4ccccc4)cc3)n2)S(=O)(=O)c2cccc3cccnc23)CC1`: the growth inhibition in experiment [1] is 32%; in experiment [4] it was 89% (active). Also, the inhibition in experiment [2] is 5%; in experiment [3], 1%. Also, the outcome in experiment [5], in experiment [6], in experiment [7] and in experiment [8] was inactive.
